# Compounds with a hit are over-represented: about 4.5% of the library has one in this group of screens.
# DAX1 inh-1: DAX1 (NR0B1) inhibitors on StAR promoter, primary screen, cell-based, luminescence, SF-1 (NR5A1), full-length DAX-1; HEK293T StAR-luciferase reporter, SF-1/DAX-1 repression relief; inhibition, % at 6.8 µM; 370,000 compounds, 1.1% hits;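 active = inhibition above the mean over all tested compounds plus 3 SD, cut at about 3.6% in these data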;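 also: 0% = DAX-1 cells with DMSO and 100% = cells lacking DAX-1 with DMSO; higher inhibition means more luminescence from relief of DAX-1 repression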
# ssDAF12 agonist: S. stercoralis DAF-12 nuclear receptor activators, primary screen, cell-based, luminescence, HEK293, GRIP1 co-expression, lit1-tk-luc; AID 652126, 2013; 370,000 compounds, 1% hits; Nuclear hormone receptor DAF-12 (Strongyloides stercoralis); activation, % at 6.8 µM; HEK293 ssDAF-12/GRIP1 lit1-tk-luc reporter; % of 3 µM dafachronic acid response;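 active = activation above the mean over all tested compounds plus 3 SD, cut at about 0.9% in these data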;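 also: 0% = DMSO-only wells and 100% = 3 µM delta7-dafachronic acid wells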
# FXN GAA850 act: FXN promoter activators, primary screen, cell-based, luciferase luminescence, HEK293 lucGAA850 | activation, % at 6 µM | AID 540364, 2011 | 360,000 compounds, 0.56% hits | HEK293 lucGAA850 FXN promoter luciferase reporter, 24 h; percent of 10 µM SAHA response;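 active = activation above the average of all compounds screened plus 3 SD, cutoff fixed separately per campaign, cut at about 7.5% in these data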;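 also: 0% = DMSO wells and 100% = 10 µM SAHA wells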
# DAX1 inh-2: DAX1 (NR0B1) inhibitors, primary screen, cell-based, HEK293, Gal4-DAX1, luciferase luminescence; inhibition, % at 6.75 µM; AID 504766, 2011; 340,000 compounds, 0.99% hits; HEK293 Gal4-DAX1 luciferase reporter;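 active = inhibition above the mean over all tested compounds plus 3 SD, cut at about 4.2% in these data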;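 also: 0% = DAX1-transfected cells with DMSO and 100% = empty-vector control cells with DMSO; inhibition shows as a rise in luminescence from relieved DAX1 repression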
# Target sequence (P51843 207-470 limits assumed): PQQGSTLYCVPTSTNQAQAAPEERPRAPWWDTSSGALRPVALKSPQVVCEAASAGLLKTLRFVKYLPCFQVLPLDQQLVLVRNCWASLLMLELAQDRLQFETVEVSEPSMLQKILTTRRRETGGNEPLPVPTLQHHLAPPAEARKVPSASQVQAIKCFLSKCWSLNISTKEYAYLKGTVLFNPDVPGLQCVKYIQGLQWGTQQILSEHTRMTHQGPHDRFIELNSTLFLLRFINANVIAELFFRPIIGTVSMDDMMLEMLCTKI
# hcDAF-12 act: H. contortus DAF-12 nuclear receptor activators, primary screen, cell-based, luminescence, HEK293, lit1-tk-luc reporter. HEK293 hcDAF-12 lit1-tk-luc reporter; 0% DMSO, 100% Δ7-dafachronic acid. 370,000 compounds, 1.4% hits. activation, % at 6.8 µM;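 active = activation above the mean of all tested compounds plus 3 SD, cut at about 5.5% in these data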;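 also: 100% = response to 3 µM Δ7-dafachronic acid high control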
# hgDAF-12 ag: H. glycines DAF-12 receptor agonists, primary screen, cell-based, luminescence, HEK293, GAL4 fusion, UAS-luciferase. activation, % at 6.8 µM. HEK293 GAL4-hgDAF12 UAS-luciferase reporter, agonist luminescence; normalized to butyrate control. AID 687014, 2013. 370,000 compounds, 1.8% hits. Nuclear hormone receptor DAF-12 (Heterodera glycines), GAL4 fusion;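 active = activation above a cutoff set at the mean of all screened compounds plus 3 SD, cut at about 10% in these data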;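 also: 0% = DMSO wells and 100% = sodium butyrate wells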
# * hit, by the source's call; . = not tested or not shown.
SMILES,DAX1 inh-1,ssDAF12 agonist,FXN GAA850 act,DAX1 inh-2,hcDAF-12 act,hgDAF-12 ag
COc1cccc(NC(=O)CN(C)C(=O)CC(NC(=O)c2ccccc2Cl)c2ccccc2)c1 (stereo unspecified),-2,-1,0,0,-2,2
CC(=O)c1cccc(NC(=O)C(C)OC(=O)CN2C(=O)NC(C)(C)C2=O)c1 (stereo unspecified),-2,-2,3,0,-2,-1
CCn1c(Cc2ccc(OC)cc2)nnc1SCC(=O)NC1CC1,1,-1,2,0,-1,4
COc1ccc(-c2cccc(N3CCN(c4ccccn4)CC3)n2)cc1OC,0,-1,3,.,0,-4
O=C(CCCC(=O)c1ccc(F)cc1)c1ccc(F)cc1,2,1,4,4.8*,2,8
O=C(NCC(=O)N1CCCCCC1)c1ccc(Cl)cc1,1,-1,3,1,0,5
Cc1ccc2nc(NC(=O)c3ccco3)sc2c1,1,-2,-8,-4,3,-2
O=C(NC(=S)Nc1ccccc1N1CCCC1)c1cccs1,0,0,4,1,5.7*,4
N#C/C(=C/c1ccc(Br)s1)C(=O)NCCc1c[nH]c2ccccc12,0,0,1,0,6.0*,-2
Cc1c2cnccc2c(C)c2c1oc1ccccc12,1,-1,6,2,2,11*
Cc1ccsc1C=Nc1ccc(O)cc1,.,.,1,1,.,.
C/[N+]([O-])=C/c1c(OCc2ccc(Cl)cc2Cl)ccc2ccccc12,0,0,4,0,6.0*,5
O=C(O)CCC(=O)N1CCN(c2ccc(C(=O)c3ccc(F)cc3)cc2)CC1,-1,-1,0,-1,-1,3
C[C@H](CO)N1C[C@H](C)[C@@H](CN(C)CC2CCCCC2)Oc2c(NS(=O)(=O)c3ccc(F)cc3)cccc2C1=O,0,-1,-2,2,-2,-1
O=C1C(=O)N(c2ccc(O)cc2)C(c2ccccc2[N+](=O)[O-])/C1=C(\O)c1ccccc1 (stereo unspecified),0,2.2*,1,2,5,3
Cc1ccc2c(c1)NC(=O)C(CC(=O)NCCN(CC(C)C)CC(C)C)O2 (stereo unspecified),1,0,0,5.7*,-1,0
COc1ccc2c(c1)CCc1c(C(=O)NCC(C)C)noc1-2,3,0,5,5.6*,4,13*
NC(=O)c1ccc(N=C2C(=O)Nc3ccc([N+](=O)[O-])cc32)cc1,1,-1,1,5.3*,0,-3
Cc1ccc(NC(=O)c2ccc(OC(=O)COc3ccc(Cl)c(C)c3)cc2)cc1,3,0,4,1,4,13*
O=c1cc(-c2ccccc2Cl)c2c([nH]1)CCC2,0,-1,1,0,0,1
CCn1c(=O)n(CC(=O)N2CCN(c3ccc(F)cc3)CC2)c(=O)c2ccccc21,0,-1,.,.,-1,0
c1ccc(Cc2c(-c3ccccc3)nc3c4ccccc4ccn23)cc1,0,0.9*,1,1,5,2
Cc1ccc(C(C)C)c(OCC(=O)NNC(=O)CC2OC(=O)c3ccccc32)c1 (stereo unspecified),-1,0,0,4.2*,-1,2
O=C(CSc1nnc(-c2cccs2)o1)c1ccc2c(c1)OCO2,0,-1,.,.,0,-1
CN(Cc1ccccc1Cl)C(=O)CCNC(=O)c1ccco1,2,-1,2,10*,-1,0
SMILES,DAX1 inh-1,ssDAF12 agonist,FXN GAA850 act,DAX1 inh-2,hcDAF-12 act,hgDAF-12 ag
CCCCOc1cccc(C(=O)NCCc2ccccc2-c2ccccc2CCC(=O)NCc2ccccc2)c1,0,-1,.,.,1,3
Cc1cc(NC(=O)CCCOc2ccc(Cl)cc2Cl)no1,0,-1,-2,0,2,1
CC(=O)c1cccc(OCc2cc(C(=O)N3C[C@H]4CC[C@H]3C4)no2)c1,2,0,6,1,1,8
COc1ccc(-c2cn3ccccc3n2)cc1[N+](=O)[O-],0,-1,6,2,2,11*
CN(C)CC1CCC/C(=C/c2ccc(Cl)cc2)C1=O (stereo unspecified),0,0,3,2,0,-3
CCOC(=O)NN1C(=O)c2ccccc2NC1c1ccc(OC)c(OC)c1 (stereo unspecified),0,-2,2,4.6*,0,-1
COCC(=O)Nc1ccc2c(c1)OCC(=O)N2Cc1ccc(C)cc1,0,-1,2,1,0,0
O=C(Nc1ccccc1)N1CCC(=S)Nc2ccccc21,0,-2,1,-1,1,-2
Nc1[nH]c(C(=O)c2ccc(Br)cc2)c(-c2ccc(Cl)cc2Cl)c1C(=O)NCCc1c[nH]c2ccccc12,0,1.1*,.,.,1,1
CN(C(=O)c1cccc(C(=O)N(C)c2ccccc2)c1)c1ccccc1,0,1,-2,0,2,2
Cc1cccc(-c2nnc(SCc3cccc4ccccc34)n2-c2ccc(Cl)cc2)c1,-3,-2,.,.,-3,-4
COC(=O)c1ccc(OC)c(OC2CCCC2)c1,0,-1,-1,6.3*,-1,1
Clc1cc(Cl)cc(CNC2CCC23CCC(c2ccccc2)CC3)c1 (stereo unspecified),.,0,.,.,3,0
O=C(CC(=O)c1ccccc1O)c1ccc(F)cc1,2,0,1,0,2,11*
O=C1c2ccccc2NC2(CCCCC2)N1N=C1CCCCC1,1,0,4,1,1,12*
Cc1ccccc1-c1cc2c(c3c1ccn3C)C1CCC2O1 (stereo unspecified),3.8*,-1,.,.,1,0
O=C(/C=C/c1ccco1)N1CCN(S(=O)(=O)c2cccs2)CC1,-1,-1,3,6.6*,-2,0
COc1ccc(C(=O)Nc2ccc3ccccc3c2)cc1,3,1,-2,-6,5.8*,10
CCCCn1c2ccc(F)cc2c2nnc(SCCN3CCCCC3)nc21,0,-1,2,-1,2,4
